Laboratory results taken from PubChem BioAssay AID463173 (ICCB-Longwood Screening Facility, Harvard Medical School, 2010).
About 4,300 (8.3%) of roughly 52,000 compounds were called active. For the sample, actives were picked, then their nearest neighbours and some compounds at random. A number with no mark means an inactive call. Rule as the data show it: active = survival mostly below about 52% (no sharp cut-off); inactive = mostly above about 56%.

What follows are compounds tested on DeltatarO mutant (assay: growth inhibition of S. aureus wild type versus tarO mutant, primary screen, teichoic acid synthesis inhibitors, RN4220, OD600 (AID 463173)). Settings: OD600, 18 h, hits give low values, screened at 18.75 µg/mL (by protocol).

Row | SMILES | survival
1 | C=CCNC(=O)CN1CCC(n2nnc3cc(C(F)(F)F)ccc32)CC1 | 79%
2 | O=C1CC(CSc2nnnn2-c2ccccc2)=NN1 | 101%
3 | CC(=O)Nc1ccc(OCC(O)CN2CCN(c3ccc(C)c(Cl)c3)CC2)cc1 (centres undefined) | 76%
4 | COc1ccccc1N1CCN(c2nc3ccc(C)cc3n3nnnc23)CC1 | 128%
5 | Cc1ccccc1-c1noc(-c2ccccc2OCC(=O)Nc2ccccc2[N+](=O)[O-])n1 | 45%
6 | CCN(CC)C(=O)C1=CC(c2ccc3c(c2)OCO3)=NS(=O)(=O)N1C | 86%
7 | COc1ccccc1CNC(=O)Cn1nc(C)n2cccc2c1=O | 94%
8 | CCOc1ccc(NC(=O)CSc2nc3c([nH]c4ccccc43)c(=O)n2-c2cc(C)cc(C)c2)cc1 | 89%
9 | COc1cc(OC)c(NC(=O)Nc2sc3nc4n(c(=O)c3c2C)CCC(C)CC4)cc1Cl (centres undefined) | 85%
10 | COc1ccc(CCNc2nc3ccccc3c3nc(-c4cccc(C)c4)nn23)cc1OC | 20% (active)
11 | CCc1ccc(-n2nc3ccc(NC(=O)c4cc5ccccc5o4)cc3n2)cc1 | 65%
12 | Cc1ccc(NC(=O)Cn2ncn3c(cc4ccccc43)c2=O)cc1F | 84%
13 | CCCCc1ccc(C(=O)Nc2ccc3nc(N(CC)CC)cc(C)c3c2)cc1 | 109%
14 | Cc1c(Cl)cccc1-n1ncc(C(=O)Nc2ccc(Br)cc2F)c1C1CCNCC1 | 87%
15 | CNC(=O)c1cc(Nc2nnc(-c3ccc(O)cc3)c3ccccc23)ccc1OC | 170%
16 | COc1ccc(-c2nnc(SCc3nnc(-c4ccccc4)o3)o2)cc1OC | 73%
17 | COc1cccc(C(=O)c2cn(CC(=O)Nc3ccc4c(c3)OCCO4)c3nc(C)ccc3c2=O)c1 | 68%
18 | COc1ccc(-c2nc3n(n2)C(c2ccccc2OC)C(C(=O)Nc2cccnc2)=C(C)N3)cc1 (centres undefined) | 80%
19 | Cc1oc(C(C)(C)C)cc1C(=O)NCCO | 77%
20 | CCOC(=O)c1cc2c(=O)n3ccccc3nc2n(Cc2ccco2)c1=NC(=O)c1ccc(F)cc1 | 43% (active)
21 | Cc1cc(C)cc(OCC(=O)NCCc2nc3ccccc3[nH]2)c1 | 109%
22 | CCOc1ccc(-n2ccn3c(CC(C)CC(=O)O)nnc3c2=O)cc1 (centres undefined) | 182%
23 | CN(C)c1cc2c(cc1NC(=O)c1ccc(F)cc1)n(C)c(=O)n2C | 104%
24 | Cc1cccc(OCC(=O)Nc2ccc(Cl)c(-c3nc4ncccc4o3)c2)c1C | 62%

Row | SMILES | survival
25 | CCCCN(C)CC(O)Cn1cc(/C=C/C(=O)c2ccc(C)cc2)c2ccccc21 (centres undefined) | 6% (active)
26 | CCOc1ccc2oc(=O)cc(CN3CCN(c4ccccc4)CC3)c2c1 | 83%
27 | Cc1ccc(N2C(=O)CCSC23C(=O)N(Cc2ccccc2)c2ccccc23)cc1 (centres undefined) | 89%
28 | Cc1noc(-c2ccc(N(C)Cc3ccccc3)c([N+](=O)[O-])c2)n1 | 75%
29 | Cc1ccc(NC(=O)C(=O)NCC(c2cccnc2)N2CCN(c3ccccc3F)CC2)cc1Cl (centres undefined) | 73%
30 | COc1ccc(C(CC(=O)Nc2ccc(F)c(Cl)c2)N2Cc3ccccc3C2=O)cc1OC (centres undefined) | 75%
31 | C=CCn1c(C(NC(=O)c2ccc(Cl)cc2Cl)C(C)C)n[nH]c1=S (centres undefined) | 81%
32 | Cc1ccc2c(=O)cc(C(=O)Nc3ccc(S(=O)(=O)N4CCCCC4)cc3)oc2c1C | 90%
33 | N#C/C(=C\c1ccc[nH]1)C(=O)N1CCc2ccccc2C1 | 72%
34 | COc1ccc(C)cc1S(=O)(=O)Nc1cccc(-c2ccc(N3CCC(C)CC3)nn2)c1 | -2% (active)
35 | CC1=C(c2ccc(C)c(C)c2)S(=O)(=O)N=C1N1CCC(C(=O)N2CCC(C)CC2)CC1 | 72%
36 | Cc1ccc(NC(=O)Cn2cc(C(=O)C3CCCCC3)c3ccccc32)cc1 | 62%
37 | CCOc1ccc(CCNC(=O)Cn2ccc3cc(S(=O)(=O)N4CCCCCC4)ccc32)cc1 | 126%
38 | O=C(CCn1nnc2ccccc21)N1CCC(O)(c2cccc(F)c2)CC1 | 81%
39 | CCOc1ccccc1N1CC(c2nc3ccccc3n2CCOc2ccc(C(C)(C)C)cc2)CC1=O (centres undefined) | 62%
40 | COc1ccccc1CNC(=O)C1CCN(c2nc3ccc(Cl)cc3[nH]2)CC1 | 25% (active)
41 | Cc1cccc(-c2nc3c4ccccc4nc(N4CCN(c5ccc(F)cc5)CC4)n3n2)c1 | 65%
42 | CCOc1ccc(NC(=O)CSc2ncc3c(n2)-c2ccc(Cl)cc2N(Cc2ccccc2)S3(=O)=O)cc1 | 99%
43 | O=C(CSCc1ccc(F)cc1)N1CCc2c([nH]c3ccccc23)C1c1ccccc1 (centres undefined) | 101%
44 | CCCOc1ccc(NC(=O)CC2C(=O)N(c3ccc(C)cc3)C(=O)N2C(C)C)cc1 (centres undefined) | 128%
45 | Cc1ccccc1Cn1c(SCc2ccc(C(=O)NCCc3ccccc3)cc2)nc2ccncc21 | 82%
46 | CC1(C)Oc2ccc(C(=O)N/N=C/c3cccs3)cc2NC1=O | 58%
47 | O=C(NCc1cccc(Br)c1)C1CCCCN1S(=O)(=O)c1ccc(F)cc1 (centres undefined) | 89%
48 | CCOc1ccc(NC(=O)c2cnn(-c3ccccc3)c2-n2cccc2)cc1 | 71%

Row | SMILES | survival
49 | Cc1ccc(C(=O)Nc2c(-c3ccccc3)nc3ccccn23)cc1C | 34% (active)
50 | O=C(NC1CCCC1)c1ccc(CSc2nc3ccncc3n2Cc2cccc(F)c2)cc1 | 60%
51 | Cc1cc(C)n(-c2nc3ccccc3nc2Nc2ccc(Cl)c(C(=O)OC(C)C)c2)n1 | 99%
52 | CCc1ccc(C2c3c(oc4ccc(F)cc4c3=O)C(=O)N2CCc2ccc(OC)cc2)cc1 (centres undefined) | 94%
53 | Cc1cccc(-c2noc(CNC(=O)c3ccccc3Br)n2)c1 | 72%
54 | CCc1ccc(NC(=O)c2ccc(CN3CC(=O)N4CCCCC4C3=O)cc2)cc1 (centres undefined) | 66%
55 | O=C(NCCS(=O)(=O)N1CCN(c2ccc(F)cc2)CC1)C(c1ccccc1)c1ccccc1 | 113%
56 | COC(=O)CSc1ccc2nnc(CCNS(=O)(=O)c3ccccc3)n2n1 | 118%
57 | CNC(=S)NC1CC2CCCC(C1)N2Cc1ccco1 (centres undefined) | 80%
58 | CC(C)(C)c1ccc(-c2noc(CCC(=O)Nc3cccc(Cl)c3)n2)cc1 | 87%
59 | CCc1ccc(N2CC(c3nc4ccccc4n3Cc3ccccc3C)CC2=O)cc1 (centres undefined) | 52% (active)
60 | Cc1ccc(NC(=O)Cn2c(=O)n(CCC(=O)NCc3ccc4c(c3)OCO4)c(=O)c3sccc32)c(C)c1 | 87% (active)
61 | CN(C)c1ccc(C(C(=O)NCC2CCCO2)N(C(=O)Cn2nnc3ccccc32)c2ccc3c(c2)OCO3)cc1 (centres undefined) | 90%
62 | COc1cc(Cn2c(=O)sc3ccccc32)ccc1OCCC(C)C | -2% (active)
63 | Cc1ccccc1Cc1c(C)nc2nc(SCC(=O)NCCc3ccc(Cl)cc3)nn2c1C | 67%
64 | CCOC(=O)CSc1nnc2n(-c3ccccc3)c(=O)c3c4c(sc3n12)COC(C(C)C)C4 (centres undefined) | 74%
65 | CCCSc1nnc(NC(=O)Cc2coc3cc(C)ccc23)s1 | 85%
66 | CCCCN(CC)C(=O)CSc1nc2n[nH]c(C)c2c(=N)n1-c1cccc(OC)c1 | 109%
67 | Cc1ccccc1Cn1nnc2c(=O)[nH]c(C3CCN(C(=O)c4ccccc4)CC3)nc21 | 17% (active)
68 | CCc1ccc(-c2nn(CC(=O)Nc3ccccc3C)c3c2cnc2ccc(C)cc23)cc1 | 70%
69 | COc1ccc(NCc2cc3cc4c(cc3n(CC(=O)Nc3ccc(C)cc3)c2=O)OCO4)cc1 | 67%
70 | Cc1cc(NS(=O)(=O)c2ccc(NC(=O)COc3ccc(Br)cc3C)cc2)no1 | 32% (active)
71 | CCOC(=O)c1cccc(NC(=O)NCc2cccn2Cc2ccccc2)c1 | 119%
72 | COc1ccccc1NC(=O)c1cnn(-c2ccccc2)c1-n1cccc1 | 93%

Row | SMILES | survival
73 | CCCCN(C)CCNC(=O)c1cc2c(=O)n(C)c3ccccc3c2n1C | 90%
74 | CCCCNS(=O)(=O)c1ccc(N2CCCCS2(=O)=O)cc1 | 66%
75 | Cc1ccc2nc(CSc3nnc(NC(=O)C(C)C)s3)cc(=O)n2c1 | -1% (active)
76 | COCCCn1c(=O)c2sccc2n2c(CCCC(=O)NCc3ccc(F)cc3)nnc12 | 92%
77 | Cc1cc2nc(-c3cccc(NC(=O)COc4ccc(C(C)C)cc4)c3)oc2cc1C | 50%
78 | CCN(c1cccc(C)c1)c1ncnc2c1cnn2-c1cccc(Cl)c1 | 70%
79 | COc1ccccc1NC(=O)Cn1nc2c3cc(F)ccc3n(Cc3cccc(C)c3)cc-2c1=O | -2% (active)
80 | CC(C)CCNC(=O)c1cc2sccc2n1Cc1ccc(F)cc1 | 87%
81 | COc1ccc(CCNC(=O)c2ccc3c(c2)nc2n3CCCCC2)cc1OC | 75%
82 | S=c1[nH]nc(CCCOc2ccc(Cl)cc2Cl)o1 | 54%
83 | Cc1c(Cl)cccc1NC(=O)c1ccc(NC(=O)N2CCSc3ncccc32)cc1 | 72%
84 | COC(=O)C(C#N)C(c1cccnc1)c1c(C)[nH][nH]c1=O (centres undefined) | 90%
85 | Cc1nn(-c2ccccc2)c2sc(C(=O)Nc3cccc(Cl)c3)cc12 | 2% (active)
86 | COCCCNC(=O)CSc1nc2cc3c(cc2c(=O)n1CCCCCC(=O)NCc1ccc(OC)cc1)OCO3 | 6% (active)
87 | CC(C)(C)C(=O)C1C2C3COC(O3)C(=O)C2C2C=Cc3ccccc3N21 (centres undefined) | 124%
88 | O=C1c2ccc(-c3ccc4c(c3)C(=O)N(CCO)C4=O)cc2C(=O)N1CCO | 87%
89 | O=c1c2sc3ccccc3c2n(Cc2cccc(Cl)c2)c(=O)n1Cc1ccc(F)cc1 | 68% (active)
90 | COc1ccccc1NC(=O)C(=O)c1cc(C)n(-c2cc(C)cc(C)c2)c1C | 117%
91 | O=C(Cn1nc(-c2ccccc2)ccc1=O)NCC1COCCO1 (centres undefined) | 92%
92 | COCCCNc1nc2c(c(=O)[nH]c(=O)n2C)n1CC(O)COc1ccc(Cl)cc1 (centres undefined) | 66%
93 | Cc1ccc(C(=O)c2cn(Cc3ccccc3)c3ccccc3c2=O)cc1 | 75%
94 | O=C(Nc1cc(-c2nc3cc(Cl)ccc3o2)ccc1Cl)c1cccc2ccccc12 | 44% (active)
